In ChEMBL document CHEMBL1201862, “PubChem BioAssay data set” (2004) one finds Potency data, which are given here for 88 molecules.

Structures are written as SMILES. About 2,100 (0.53%) of roughly 400,000 compounds were called active. Not shown: some 14% with an inconclusive outcome. The sample holds actives, similar compounds and a random draw of the others, so the mix is not that of the screen. No rule for the calls is given here.

In this test the target is Ataxin-2 (Homo sapiens) (UniProt Q99700). Nature of the test: qHTS for Inhibitors of ATXN expression. Format: functional. (In general: qHTS replaces the single test concentration by a dilution series.)
Ataxin-2 (Homo sapiens), sequence (Q99700 whole entry): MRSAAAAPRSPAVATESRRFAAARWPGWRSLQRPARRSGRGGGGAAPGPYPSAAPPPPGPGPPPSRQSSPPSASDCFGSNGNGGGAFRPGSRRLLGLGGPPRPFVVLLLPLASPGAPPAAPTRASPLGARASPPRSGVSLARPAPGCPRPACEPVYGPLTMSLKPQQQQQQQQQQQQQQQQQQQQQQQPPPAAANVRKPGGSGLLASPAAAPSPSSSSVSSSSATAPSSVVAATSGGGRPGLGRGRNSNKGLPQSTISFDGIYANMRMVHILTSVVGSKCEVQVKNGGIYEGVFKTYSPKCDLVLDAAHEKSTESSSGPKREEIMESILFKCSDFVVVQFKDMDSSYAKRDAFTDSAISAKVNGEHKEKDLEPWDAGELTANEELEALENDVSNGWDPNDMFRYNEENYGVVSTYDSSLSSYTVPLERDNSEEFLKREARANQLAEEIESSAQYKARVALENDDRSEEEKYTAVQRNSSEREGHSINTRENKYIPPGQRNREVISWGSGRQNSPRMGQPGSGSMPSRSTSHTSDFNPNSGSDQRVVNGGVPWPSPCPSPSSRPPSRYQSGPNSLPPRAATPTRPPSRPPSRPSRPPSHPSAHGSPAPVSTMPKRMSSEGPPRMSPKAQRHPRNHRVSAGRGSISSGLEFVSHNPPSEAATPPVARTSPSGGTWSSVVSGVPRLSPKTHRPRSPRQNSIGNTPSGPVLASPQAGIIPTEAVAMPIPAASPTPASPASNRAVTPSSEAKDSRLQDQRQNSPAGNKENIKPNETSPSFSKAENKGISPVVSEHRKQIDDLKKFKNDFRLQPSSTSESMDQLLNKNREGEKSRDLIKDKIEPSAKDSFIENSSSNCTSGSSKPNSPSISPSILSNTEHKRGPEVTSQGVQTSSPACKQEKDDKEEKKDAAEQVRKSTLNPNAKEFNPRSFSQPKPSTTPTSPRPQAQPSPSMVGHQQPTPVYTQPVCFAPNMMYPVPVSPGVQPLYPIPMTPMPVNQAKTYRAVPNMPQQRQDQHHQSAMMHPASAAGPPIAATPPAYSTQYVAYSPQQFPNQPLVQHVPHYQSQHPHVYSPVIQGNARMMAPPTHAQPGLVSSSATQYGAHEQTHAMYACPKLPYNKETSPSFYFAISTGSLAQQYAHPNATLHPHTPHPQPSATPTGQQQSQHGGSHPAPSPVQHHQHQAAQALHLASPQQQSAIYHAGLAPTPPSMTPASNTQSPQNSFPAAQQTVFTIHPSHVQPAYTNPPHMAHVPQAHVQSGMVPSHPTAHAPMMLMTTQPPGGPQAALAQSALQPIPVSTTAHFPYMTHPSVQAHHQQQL
Take `COCC(C)OC(=O)c1c(N)n(CCCN2CCOCC2)c2nc3ccccc3nc12` (stereo not drawn): the Potency result is “inactive”.
The same measure for `N#C/C(=C\c1cc(Cl)cc(Cl)c1O)C(=O)NC1CCCCC1`: “inactive”; for `CCCN(CCC)C(=O)CSc1c2c(nc3ccc(Cl)cc13)CCCC2`: 39.8 µM (active).
`Cc1cc(NC(=O)CSc2nc3c(C)cccc3cc2C#N)no1`: the Potency entry is “inactive”.
`O=C1CCC[C@@H]2C[C@@]3(C[C@@H]4CCN1[C@H]24)Nc1cc(Cl)c(Cl)cc1N=C3NCc1ccccc1`: the Potency was 35.5 µM (active).
In the case of `CCc1ccc(CNCc2c(C(=O)O)n(Cc3ccc(C)cc3)c3cc(C)ccc23)cc1` it was 31.6 µM (active); in that of `O=C(O)c1cccc(N2C(=O)c3cc4cccc(Br)c4cc3C2=O)c1`, “inactive”; in that of `N#CC1=C(N)Oc2cc(O)c(Cl)cc2C1c1ccccc1F` (stereo not drawn), “inactive”.
The same measure for `Cc1ccc2cccnc2c1N`: “inactive”.
In the case of `CC1(C)Cc2c(cnn2-c2ccccc2)C(NC(=O)CCN2CCCC2=O)C1` (stereo not drawn), the Potency entry was “inactive”.
The same measure for `COc1cc2ccc(=O)oc2cc1O`: “inactive”; for `CCn1c(=N)c(C(=O)NCc2ccccc2)cc2c(=O)n3cc(C)ccc3nc21`: “inactive”; for `CC(C)c1ccc(NC(=O)Nc2nc(C(N)c3ccccc3Cl)cs2)cc1` (stereo not drawn): 35.5 µM (active).
Take `COc1cccc(OC)c1C(=O)Nc1ccccc1Sc1ccccc1`: the Potency result was “inactive”.
Take `CCCCn1c(C2CCCCC2)nc2cc3nc(O)c(C(C)C)nc3cc21`: the Potency was 35.5 µM (active).
`Cc1c(Cl)cccc1NS(=O)(=O)c1cccc2nsnc12`: the Potency entry is “inactive”.
Turning to `C#CCOCCOCCOCCNc1nc(N2CCN(C(=O)CCCCCCCCCCNC(=O)[C@H]([C@@H](C)CC)n3cc(CCCCN=C(N)N)nn3)CC2)nc(N2CCN(C(=O)CCCCCCCCCCNC(=O)[C@H](CO)n3cc(CCCSC)nn3)CC2)n1`, the Potency is 35.5 µM (active).
Consider `CCn1nc(C(=O)Nc2nc(-c3ccccn3)cs2)c2ccccc2c1=O`, for which the Potency is 31.6 µM (active).
In the case of `CN1CCN(C2=C(Cl)C(=O)c3ccccc3C2=O)CC1` it was 16.8 µM (active).
In the case of `CCN(CC)c1ccc2cc(C(=O)Nc3ccccn3)c(=O)oc2c1`, the Potency result is “inactive”.
For `COc1ccc(/C=N/NC(=O)Nc2cccc3nsnc23)cc1`, the Potency entry was “inactive”.
The same measure for `CCCc1[nH]c2ccc(C#N)cc2c1CCC`: 35.5 µM (active); for `Cc1ccccc1Nc1c(-c2ccc(N3CCOCC3)cc2)nc2cccc(C)n12`: 22.4 µM (active).
For `COc1ccc(C(=O)Nc2ccc3ccccc3c2)c(OC)c1`, the Potency result is “inactive”.
As for `CCCCCCn1c(=O)n2n(c1=O)[C@@H]1CN(S(=O)(=O)c3ccc(C)cc3)C[C@]1(O)[C@@H](OC(=O)NCc1ccccc1)C2`, the Potency is 28.2 µM (active).
As to `COc1cccc(C(=O)NNS(=O)(=O)c2ccccc2)c1`, the Potency result was “inactive”.
Consider `Cc1cc(C)c2cc(C#N)c(SCC(=O)Nc3cc(C)on3)nc2c1`, for which the Potency entry is “inactive”.
As for `Cc1ccc(C(=O)OCC(=O)NCCc2ccc(F)cc2)cc1S(=O)(=O)N1CCOCC1`, the Potency entry was “inactive”.
Consider `CCN(CC)c1ccc2cc(-c3nc(-c4ccc(OC)cc4)cs3)c(=O)oc2c1`, for which the Potency result is “inactive”.
For the molecule `Cc1ccc(S(=O)(=O)N(C)c2ccc(OC(=O)c3cccs3)cc2)cc1C`, the Potency entry was “inactive”.
The same measure for `COc1ccc(O)c(C(=O)c2coc(=N)c(C(=O)Nc3ccc(SC(F)F)cc3)c2)c1`: “inactive”.
In the case of `COc1ccc(C)cc1N(C(=O)c1ccccc1F)c1nc2ccccc2s1`, the Potency result was “inactive”.
As to `Cc1nonc1NC(=O)CSc1nc2ccccc2cc1C#N`, the Potency result is “inactive”.
`CC(C)c1ccc(NC2=NC(=N)c3ccccc32)cc1`: the Potency was 39.8 µM (active).
As for `CCCCn1nnnc1C(c1cc2ccccc2o1)N(CCN(C)C)Cc1ccccc1` (stereo not drawn), the Potency was 28.2 µM (active).
Turning to `Cc1cc(-c2ccc(Br)s2)nc(-n2cccc2)n1`, the Potency entry was “inactive”.
In the case of `Cc1ccc(C(=O)CC(=O)c2ccccc2C)c(O)c1` it was “inactive”; in that of `C=CCOc1ccccc1CN(C(=O)CCl)c1ccc2c(c1)OCO2`, 39.8 µM (active); in that of `Cc1cccc(N=C(S)N=Nc2c(O)n(CN3CCOCC3)c3ccccc23)c1C`, 6.31 µM (active).
In the case of `Cn1c2ccccc2n2c(=O)cc(-c3ccccc3)c(C#N)c12`, the Potency result was “inactive”.
As to `O=C(CCl)c1ccc(Cc2ncc(C(F)(F)F)cc2Cl)s1`, the Potency is 39.8 µM (active).
For the molecule `Cc1cc(C(=O)NNC(=O)c2ccc(C(F)(F)F)cc2)no1`, the Potency result was “inactive”.
Consider `C[C@H](CO)N1C[C@H](C)[C@H](CN(C)C(=O)c2ccccc2)OCc2ccccc2-c2c(n(C)c3ccccc23)C1=O`, for which the Potency is 22.4 µM (active).
The same measure for `CC(=O)O/N=C/c1c(NCc2ccccc2)nc2c(C)cccn2c1=O`: “inactive”; for `CCOC(=O)c1c(O)cc(C)nc1O`: “inactive”; for `CC(=O)Nc1nc2n(n1)C(c1ccc(F)cc1)C=C(c1ccccc1)N2` (stereo not drawn): “inactive”.
In the case of `COc1ccc(C(c2c(O)ccc3ccccc23)N2CCOCC2)c(OC)c1` (stereo not drawn) it was 15.8 µM (active); in that of `COc1cccc(CN=C(S)Nc2cc(C)ccc2C)c1`, “inactive”.
Consider `CCNc1ccc2c(Cl)cc(=O)oc2c1`, for which the Potency result was “inactive”.
In the case of `CC1CC(NC(=O)c2cc3c(=O)n4ccccc4nc3n2C)CC(C)(C)C1` (stereo not drawn), the Potency result was “inactive”.
Take `CCOc1ccc(-c2cnc3cccnn23)cc1`: the Potency entry was “inactive”.
In the case of `C[C@@H]1O[C@H](O[C@@H]2[C@H](C)O[C@H](O[C@@H]3[C@H](C)O[C@H](O[C@H]4CC[C@]5(C)[C@@H](CC[C@@H]6[C@H]5C[C@@H](O)[C@]5(C)[C@@H](C7=CC(=O)OC7)CC[C@]65O)C4)C[C@@H]3O)C[C@@H]2O)C[C@H](O)[C@@H]1O` it was 0.224 µM (active).
On to `COc1ccc(-c2c(C)c3ccc(O)c(CN4CCN(CCO)CC4)c3oc2=O)cc1OC`, for which the Potency entry was “inactive”.
`Cc1ccc(-n2nc3c(N4CCCC(C(=O)NCCc5ccccc5)C4)nnc(C)c3c2C)cc1` (stereo not drawn): the Potency was 20 µM (active).
For `COCCN(Cc1ccccc1)C(=O)c1cccc(S(=O)(=O)N2CCCc3ccccc32)c1`, the Potency entry was “inactive”.
In the case of `O=C(O)/C=C/c1cn(Cc2ccccc2)nc1-c1cccs1` it was “inactive”; in that of `Cc1ccc(S(=O)(=O)NN=C2CCc3ccccc32)cc1`, “inactive”.
On to `NC(=O)N/N=C\c1cc(Br)ccc1O`, for which the Potency entry is “inactive”.
The same measure for `O=C(CSc1nnc2ccccn12)Nc1ccc(S(=O)(=O)N2CCOCC2)cc1`: “inactive”; for `O=C(C1CCN(S(=O)(=O)c2c(Cl)cccc2Cl)CC1)N1CCCCCCC1`: “inactive”.
In the case of `Cc1cccc(C)c1N=C(S)NCCc1ccc(O)c(O)c1` it was “inactive”; in that of `O=C(CSc1nc(-c2ccc(F)cc2)[nH]c1-c1ccc(F)cc1)Nc1ccc2c(c1)OCCO2`, 39.8 µM (active).
In the case of `Cc1cc(-c2ccnc(-n3ncc(C(=O)NC(C)(C)CO)c3C3CC3)n2)c(C)s1` it was “inactive”.
On to `Cc1nc(N/N=C/c2ccc(Br)cc2)cc(N2CCOCC2)n1`, for which the Potency result was “inactive”.
Regarding `Cc1ccnc(NC(=O)c2ccccc2NC(=O)c2ccc(Cl)cc2Cl)c1`, the Potency entry is “inactive”.
In the case of `CC1CCN(c2nc(CN3CCCCC3)nc3scc(-c4ccccc4)c23)CC1` it was 22.4 µM (active).
As to `Cc1ccn2c(Nc3ccccc3C)c(-c3ccc(N4CCOCC4)cc3)nc2c1`, the Potency is 35.5 µM (active).
Consider `C/C(=N\NC(=O)C1=NNC(=O)C1C)c1cccs1` (stereo not drawn), for which the Potency result was “inactive”.
In the case of `COc1cc(/C=C/c2sc3ccccc3[n+]2CCCS(=O)(=O)[O-])ccc1O` it was 18.9 µM (active); in that of `COc1ccc(OC)c2sc(N(CCN(C)C)C(=O)/C=C/c3cccs3)nc12`, 28.2 µM (active); in that of `c1ccc(-c2c(-c3ccccc3)n(Cc3ccco3)c3ncnc(NCCCn4ccnc4)c23)cc1`, 25.1 µM (active).
In the case of `CN1C(=O)c2cccc3c(S(=O)(=O)N(C)C)ccc1c23` it was “inactive”; in that of `Cc1nc2nc(-c3ccc(F)cc3)cn2nc1C`, “inactive”.
In the case of `O=C(/C=C/c1ccc(S(=O)(=O)N2CCOCC2)cc1)NCCCn1ccnc1` it was “inactive”; in that of `Nn1cnnc1SCC(=O)N1CCc2ccccc2C1`, “inactive”; in that of `CC1CCCCN1CCCNC(=O)c1[nH]c2ccccc2c1Sc1ccc(Cl)cc1` (stereo not drawn), 39.8 µM (active).
Take `CCC(NC(C)C)C(O)c1ccc(O)c2[nH]c(=O)ccc12` (stereo not drawn): the Potency result is “inactive”.
In the case of `Cc1cc(/C=C2\Cc3ccccc3C2=O)c(C)n1-c1ccccc1` it was “inactive”.
The same measure for `Cc1cccc(N2C(=O)c3cccc4c(N(C)CCO)ccc(c34)C2=O)c1`: “inactive”; for `NCCCCCCNS(=O)(=O)c1cccc2c(Cl)cccc12`: 39.8 µM (active).
With `O=C(CSc1nc(-c2ccccc2)[nH]c1-c1ccccc1)Nc1ccc2c(c1)OCCO2`, the Potency was 39.8 µM (active).
In the case of `CCCCCCN1C[C@H](n2cc(COC(=O)c3ccccc3)nn2)[C@@H](O)C[C@@H]1c1ccc(Cl)cc1` it was 31.6 µM (active); in that of `COc1ccc(C(=O)/C=C/c2ccc(O)cc2)c(O)c1CC=C(C)C`, 39.8 µM (active); in that of `O=C(Cn1cc(/C=C\[N+](=O)[O-])c2ccccc21)Nc1ccccc1`, 35.5 µM (active).
In the case of `COc1ccc(-c2oc3ccccc3c(=O)c2OC(C)=O)cc1` it was “inactive”; in that of `CC(NNC(=S)N1CCCCCC1)c1ccc2ccccc2n1` (stereo not drawn), 12.6 µM (active); in that of `COc1ccc(S(=O)(=O)NCc2ccco2)cc1C(=O)N1CCOCC1`, “inactive”.
The same measure for `O=C(c1coc(=O)c(Br)c1)N1CCC(C(O)(c2ccccc2)c2ccccc2)CC1`: “inactive”.
